Beta apoptosis – blocks beta cell apoptosis; INS-1E cytokine-induced death, ATP luminescence, 48 h; percent of positive-control rescue, neutral wells zero; protection from apoptosis, % (concentration not given with the values); hit rate 0.8% among 300,000;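 active = Every replicate reaches about 75%, or at least half do and their mean reaches it too, limit read from the data; inconclusive = At least half of replicates reach the limit but their mean does not; inactive = Under half of replicates reach the limit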;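 note: higher means more ATP so stronger rescue from cytokine killing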
MPTP inh – inhibitors of mitochondrial permeability transition pore | hit rate 1.4% among 360,000 | isolated mouse mitochondria, Ca2+ swelling absorbance, 30 min | AID 602449 | inhibition, % at 10 µM;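 active = inhibition of 50% or more, scaled per plate between neutral and stimulator controls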
Mdm2 MdmX PPI – disrupts the human Mdm2-MdmX interaction; O15151+Q00987; SaOS-2 split-luciferase Mdm2/MdmX complementation, luminescence; inhibition, % at 8 µM; hit rate 3% among 330,000; AID 485346;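 active = inhibition of at least 50% at 8 µM in the primary screen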
Target sequence (O15151 whole entry, looked up): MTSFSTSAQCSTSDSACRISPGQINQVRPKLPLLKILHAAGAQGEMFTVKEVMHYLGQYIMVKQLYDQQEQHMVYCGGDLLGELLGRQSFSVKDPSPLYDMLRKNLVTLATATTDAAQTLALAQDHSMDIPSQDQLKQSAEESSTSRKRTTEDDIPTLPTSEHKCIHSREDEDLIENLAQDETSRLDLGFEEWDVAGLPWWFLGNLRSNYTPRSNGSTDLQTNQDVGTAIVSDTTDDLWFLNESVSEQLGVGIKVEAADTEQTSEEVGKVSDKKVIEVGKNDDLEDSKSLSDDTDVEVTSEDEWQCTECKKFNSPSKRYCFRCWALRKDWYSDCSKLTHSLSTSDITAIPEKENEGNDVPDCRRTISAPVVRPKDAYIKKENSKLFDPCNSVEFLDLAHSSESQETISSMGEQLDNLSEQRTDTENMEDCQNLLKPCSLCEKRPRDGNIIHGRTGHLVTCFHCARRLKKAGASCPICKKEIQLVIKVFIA
Target sequence (Q00987 whole entry, looked up): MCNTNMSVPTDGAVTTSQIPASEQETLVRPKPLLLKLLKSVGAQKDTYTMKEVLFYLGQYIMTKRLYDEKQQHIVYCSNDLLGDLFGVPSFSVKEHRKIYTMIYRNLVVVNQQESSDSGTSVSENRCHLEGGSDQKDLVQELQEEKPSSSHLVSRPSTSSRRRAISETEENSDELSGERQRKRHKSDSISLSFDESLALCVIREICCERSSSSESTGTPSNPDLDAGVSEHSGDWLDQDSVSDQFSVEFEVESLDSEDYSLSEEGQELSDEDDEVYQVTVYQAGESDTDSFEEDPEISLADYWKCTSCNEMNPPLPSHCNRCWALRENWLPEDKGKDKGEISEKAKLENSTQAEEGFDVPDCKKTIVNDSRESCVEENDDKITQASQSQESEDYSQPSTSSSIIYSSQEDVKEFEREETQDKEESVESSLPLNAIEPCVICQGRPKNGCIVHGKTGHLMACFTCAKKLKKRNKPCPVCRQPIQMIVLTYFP
CSC inhib – cancer stem cell inhibition | cancer stem cell-like cells viability, luminescence | inhibition, % at 7.5 µM | hit rate 1.1% among 300,000; in the data active = inhibition above about 75%; inconclusive = no clear call, values can overlap the other calls; tested in HMLE shEcad cells
Calb FLC – affects C. albicans growth with fluconazole. C. albicans CaCi-2 (fluconazole-resistant clinical isolate) + fluconazole, Alamar Blue growth, 48 h. growth inhibition, % (no concentration beside the values). hit rate 0.57% among 300,000. AID 1979;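 active = growth inhibition above about 58% in most replicates, limit read from the data, passing the limit was not always enough; inconclusive = exactly half the replicates above a set limit; inactive = most replicates below a set limit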;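 note: all wells also contain fluconazole at 8 µg/ml as a sub-toxic cotreatment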
Mdm2 MdmX conf – confirmation of human Mdm2/MdmX interaction inhibitors | shares compounds with Mdm2 MdmX PPI | Mdm2-MdmX binding, luminescent assay | inhibition, % at 8 µM | hit rate 55% among 10,000; in the data active = inhibition above about 40%
FLuc counter – full-length luciferase inhibition in Mdm2/MdmX counter-screen; inhibition, % at 8 µM; hit rate 77% among 6,200; shares compounds with Mdm2 MdmX PPI; SaOS-2 full-length luciferase counterscreen, luminescence; AID 504607;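 active = mean inhibition at 8 µM reaching about 37%, which flags the compound as non-specific, limit read from the data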;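 note: p53-null SaOS-2 cells with luciferase driven by a doxycycline-inducible promoter; compound on cells about two nights before reading with doxycycline added after day one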
Numbers stand for hits; - = inactive; ? = inconclusive; . = no result given. This is a sample that favours compounds with a hit; in the whole collection about 4.8% have one here.

SMILES | Beta apoptosis | MPTP inh | Mdm2 MdmX PPI | CSC inhib | Calb FLC | Mdm2 MdmX conf | others
CC(=O)Nc1ccc(S(=O)(=O)NC2=NCN(c3ccc([N+](=O)[O-])cc3)CN2)cc1 | - | - | 62.6 | - | - | -
CCCN(CCC)CCCNC(=S)Nc1ccc2nc(N3CCN(C)CC3)cc(C)c2c1 | - | - | - | - | - | .
CCCC(=O)N1CCN(c2ccc(NC(=O)c3cccs3)cc2Cl)CC1 | - | - | - | . | ? | .
CCN1CCN(Cc2ccc(NC(=O)c3cc(NC(=O)c4cncc(-c5cccs5)c4)cc(OC)c3)cc2C(F)(F)F)CC1 | - | - | 97.3 | 123.8 | - | - | FLuc counter=58.5
c1ccc(C2=Nn3c(nnc3-c3cc(-c4ccccc4)n[nH]3)SC2)cc1 | . | - | 79 | - | - | -
COC(=O)C1=C(C)N(Cc2ccccc2)C(=NCC2CC2)N[C@H]1c1ccccc1 | - | - | - | - | . | .
CCCCCOC(=O)CSc1nnc(-c2cc(OC)c(OC)c(OC)c2)o1 | - | - | - | . | - | .
Cc1cc(-c2cc(C(=O)Nc3ccccc3)on2)nc(NC2CCCC2)n1 | - | . | - | - | - | .
COc1ccc(CNCCC(c2ccc(OC(C)C)cc2)C(C)C)cc1OC (stereo not drawn) | 86.5 | - | 77.2 | - | - | 50.5 | FLuc counter=67.2
CN(C)Cc1ccc(-c2nc3cccc4c3n2CCNC4=O)cc1 | - | - | 57.7 | - | - | - | FLuc counter=70.5
O=[N+]([O-])c1ccc(Nc2ccc(Cl)cc2)nc1 | . | - | - | - | - | .
CCCCOCCCNC(=O)C[C@@H]1C[C@@]2(C(=O)OCC)CCC=C2N(Cc2ccc3c(c2)OCO3)C1=O | . | - | . | . | . | .
COc1ccc(OC)c(NS(=O)(=O)c2ccc(N3CCCC3=O)cc2)c1 | - | - | 72 | - | - | 57 | FLuc counter=83
CCN(CC)C(=O)[C@H]1C[C@H](CC(=O)NC/C=C(\C)CCC=C(C)C)C(=O)N2CCc3c([nH]c4cc(CCC(=O)N(C)C)ccc34)[C@]12C | . | - | 68 | . | . | -
O=C(NCc1ccccc1Cl)[C@H]1CCCN1C(=O)[C@H]1CCCN1C(=O)c1ccc(Cl)cc1 | . | - | . | . | . | .
CN(C)CCCN(C(=O)c1cc(Cl)sc1Cl)c1nc2cc3c(cc2s1)OCO3 | - | - | 54 | - | - | -
COc1ccccc1CCNCc1ccc(OC)c(OCc2ccccc2)c1 | - | - | - | - | - | .
CCCCCn1c(=O)c(C(=O)c2ccccc2)nc2ccccc21 | - | - | - | - | - | .
Cc1ccc(-c2nn3c(C)nnc3s2)cc1NC(=O)c1ccc(-c2ccc(Cl)cc2Cl)o1 | . | - | 79.6 | - | . | -
COc1cc(/C=C/C(=O)N2CCCC2)cc(OC)c1OC | - | - | - | - | - | .
CCCCC(=O)N(C)c1c(C)nc2ccc(C(=O)N3CCNC(=O)C3)cn12 | . | - | . | . | . | .
COC(=O)C[C@H]1CC[C@@H](NC(=O)C2CC2)[C@@H](CO)O1 | . | - | . | . | . | .
CCCc1nc2c(Cl)cc(C(F)(F)F)cn2c1Cc1ccc(OC)cc1C | . | - | . | . | . | .
O=C(N/N=C(\c1ccccc1)c1ccccn1)c1cccc([N+](=O)[O-])c1 | 102 | - | 79 | - | 113 | 66 | FLuc counter=-
CCCC[n+]1ccn(-c2nc3c([N+](=O)[O-])cccc3n2C)c1 | . | - | - | . | - | .
SMILES | Beta apoptosis | MPTP inh | Mdm2 MdmX PPI | CSC inhib | Calb FLC | Mdm2 MdmX conf | others
CC(=O)c1ccc(OCc2cc(C(=O)N3CC[C@@H]4CCCC[C@H]4C3)no2)cc1 | - | - | - | - | - | .
O=C(Nc1ccccc1)c1nc2ccccc2s1 | - | - | - | - | - | .
Clc1ccc(-c2nnc(Sc3nc4ccccc4o3)c3ccccc23)cc1 | - | - | 61.0 | - | - | -
COc1cc(C2C3=C(COC3=O)Oc3cc4c(cc32)OCO4)cc(OC)c1OC (stereo not drawn) | . | - | . | . | . | .
COC(=O)[C@@]12C[C@@H](CC(=O)NCCc3ccccc3OC)C(=O)N(CCc3ccc(OC)c(OC)c3)C1=CCC(C)(C)C2 | . | - | . | . | . | .
CCN1CCN(Cc2ccc(NC(=O)c3ccc(C)c(/C=C/c4cnc(Nc5cc(N6CCNCC6)nc(C)n5)cn4)c3)cc2C(F)(F)F)CC1 | - | - | 87.7 | - | - | 55.4 | FLuc counter=36.8
Cc1cnn(-c2cc(N/N=C/c3cccc(F)c3)ncn2)c1 | - | - | 75 | - | - | -
CC1(C(=O)NS(=O)(=O)c2ccc(Cl)s2)CCN1C(=O)Cc1ccc(Cl)cc1Cl (stereo not drawn) | . | - | . | . | . | .
COc1ccc(O)c(/C=N/NC(=O)c2ccc(OCc3cccc(Br)c3)cc2)c1 | 93 | - | 68 | 91 | 63 | 69 | FLuc counter=-
COC(=O)C(C#N)(CCC(=O)c1ccccc1)CCC(=O)c1ccccc1 | . | - | . | . | . | .
C#CCOCCOCCOCCNc1nc(N2CCN(C(=O)CCCCCCCCCCNC(=O)[C@@H](CCC(=O)O)n3cc(CCCCCN)nn3)CC2)nc(N2CCN(C(=O)CCCCCCCCCCNC(=O)[C@H]([C@@H](C)CC)n3cc(CCCCCN)nn3)CC2)n1 | - | - | - | - | . | .
CCOCCOC(=O)c1[nH]c2c(c1C)C(=O)CC(c1cc(OC)c(OC)c(OC)c1)C2 (stereo not drawn) | - | - | - | - | - | .
COc1ccc(C2=Nn3c(nnc3-c3ccccc3F)SC2)cc1OCC1CC1 | - | - | 84 | - | . | 62 | FLuc counter=37
O=C(NC1(Cc2ccccc2)CCN(CCc2cccs2)C1=O)c1ccccc1 (stereo not drawn) | - | - | - | - | . | .
C/C(=N\NC(=O)c1cc(-c2cccnc2)nc2ccccc12)c1ccccc1O | 86 | - | 63 | . | - | 51 | FLuc counter=39
COc1ccc(NC(=O)CNc2cccc(C#N)c2)cc1Cl | - | - | - | - | - | .
Nc1ccc(N=Nc2ccccc2)c(N)n1 | . | - | - | . | . | .
Cc1ccc(/C=N/NC(=O)C2COc3ccccc3O2)s1 (stereo not drawn) | - | - | 53.0 | - | - | 76.5 | FLuc counter=57.3
Clc1ccc2c(-c3ccccc3)nc(-c3cccs3)nc2c1 | . | - | . | . | . | .
N#C/C(=C\Nc1ccc2c(c1)OCCO2)c1nc(-c2ccccc2)cs1 | - | - | - | - | - | .
CCN1CCN(Cc2ccc(NC(=O)c3ccc(C)c(NC(=O)c4cccc(-c5cn[nH]c(=O)c5)c4)c3)cc2C(F)(F)F)CC1 | - | - | 84 | - | - | 46 | FLuc counter=-
O=C(Nc1cccc(S(=O)(=O)NCc2ccco2)c1)c1cc(-c2ccccc2)nc2ccccc12 | - | - | 52 | - | - | -
COC(=O)c1cc(C(=O)OC)n(Cc2ccc(F)cc2)c1C | - | - | - | - | - | .
CCN(CC)C(=O)CCCC(=O)N(CC)CC | - | - | - | - | - | .
CC1CCN(c2ccc(NC(=O)c3ccc(Br)o3)cc2)CC1 | - | - | - | - | - | .
SMILES | Beta apoptosis | MPTP inh | Mdm2 MdmX PPI | CSC inhib | Calb FLC | Mdm2 MdmX conf | others
COc1cc(-c2nc(-c3ccccc3)c(-c3cccs3)[nH]2)cc(OC)c1OC | - | - | 76 | 78 | - | 40 | FLuc counter=100
CN1CCC(N(C)C(=O)/C=C/c2cn(-c3ccccc3)nc2-c2cccs2)CC1 | - | - | 76 | - | - | - | FLuc counter=67
COc1ccc(NC(=O)COC(=O)c2ccc(OCc3ccccc3Cl)c(OC)c2)c(OC)c1 | - | - | 61 | - | - | -
COc1ccc(CN2C(=O)c3ccccc3C2=O)cc1C(=O)Nc1ccccc1N1CCOCC1 | - | - | - | - | - | .
OC(c1cc(-c2ccc(C(F)(F)F)cc2)nc(C(F)(F)F)c1)C1CCCCN1 (stereo not drawn) | 108 | - | 96 | 104 | - | 98 | FLuc counter=52
COc1ccc(-c2csc(/C(C#N)=C/Nc3ccc4c(c3)OCCO4)n2)cc1 | - | - | 52.0 | - | - | -
COc1ccc(/C(C)=N/NC(=O)c2nnn(-c3nonc3N)c2-c2cccs2)cc1OC | - | - | 59.1 | - | - | -
CCN1CCN(Cc2ccc(NC(=O)c3cc(NC(=O)C4=NN(c5ccccc5)C(=O)C4)cc(OC)c3)cc2C(F)(F)F)CC1 | - | - | - | - | - | .

Bioassay records deposited in PubChem by several laboratories.
